Pf apPOL inh – Pf-apPOL inhibitors, biochemical, fluorescence; Recombinant Pf-apPOL, molecular beacon fluorescence, 1.5 h; inhibition, % at 10 µM; 210,000 tested, 0.25% active
mHTT-CaM PPI inh – mutant huntingtin-calmodulin interaction inhibitors – biochemical, AlphaScreen, primary screen; P42858; AlphaScreen His-mHTT/GST-CaM binding, luminescence; inhibition, % at 15 µM; 190,000 tested, 3.6% active; AID 1671202, 2021
Hits are given with their value; . = inactive; / = no result shown; + = active, no number. Most compounds without a hit are left out; they make up all but 3.5% or so of the library. No stated cut-off is given here; in the data, active means inhibition above about 50%; inactive means the rest.

SMILES	Pf apPOL inh	mHTT-CaM PPI inh
COc1ccc(-n2nc3c(c2NC(=O)c2cccc(OC)c2)CSC3)cc1	.	.
Cc1cc(/C=C2\NC(=O)NC2=O)c(C)n1-c1ccc(Cl)c(Cl)c1	.	100
CCOc1ccccc1CN1CCc2nc(Nc3ccc4c(c3)OCCO4)ncc2C1	.	83
CCC(=O)NCc1csc(C2CCN(C(=O)c3ccc(F)c(F)c3)CC2)n1	.	.
CC(O)CNc1c([N+](=O)[O-])c(=O)n(C)c2ccccc12 (stereo not given)	70	.
COc1ccc(-c2csc(Nc3ccc(NC(C)=O)cc3)n2)cc1OC	.	.
Cc1c(C(=O)N2CCN(c3ccc(Cl)cc3[N+](=O)[O-])CC2)oc2ccccc12	.	61.0
CCn1ccc2sc(C)c(C(=O)N3CCN(c4ccccc4F)CC3)c2c1=O	.	.
Cc1ccccc1-c1ccc(CN2C(C(C)C)C(=O)N(Cc3cn(CCC4OCCO4)nn3)CCS2(=O)=O)cc1 (stereo not given)	.	71
O=C1c2ccccc2-c2onc3c(Br)cc(Br)c1c23	.	.
Cc1nnc(NC(=O)c2ccc(S(=O)(=O)NCc3ccc4c(c3)OCO4)o2)s1	.	99.9
O=C(NCCc1ccccc1)C(F)(F)C(F)F	.	.
NC(=O)C1(S(=O)(=O)c2ccccc2)CC1	.	.
O=C(COc1ccccc1F)N1CCN(c2ncnc3c2nnn3Cc2ccccc2)CC1	.	.
CCC1CCCCN1C(=O)c1oc(=O)c2ccccc2c1-c1ccc(C)cc1 (stereo not given)	.	.
COc1cc(CNc2ccc(C)c(C)c2)cc(OC)c1	.	69
O=C(CCC1CCCC1)N1CCOCC1CO (stereo not given)	.	.
N=C1S/C(=C\c2ccccc2)C(=O)N1c1ccc(F)cc1	.	.
O=C(Cc1ccccc1)NCc1cc(-c2ccccc2)on1	.	.
COc1ccc(OC)c(CN2CCc3nc(Nc4ccc5c(c4)OCCO5)ncc3C2)c1	.	50.0
CCn1ncc(NC(=O)c2ccccc2)c(N(C)C)c1=O	.	.
Cc1cc(O)c2c(c1)OC(=Cc1cn(C)c3ccccc13)C2=O	.	72
O=C(NC1CC1)C1=CSCCO1	.	.
CCCCC(=O)Nc1c2c(nn1-c1ccccc1C)CS(=O)(=O)C2	72.1	.
Cc1ccc2nc(NC(=O)CSc3c(C)cnc4c3c(=O)n(C)c(=O)n4C)sc2c1	.	.
SMILES	Pf apPOL inh	mHTT-CaM PPI inh
Cc1cccc(-c2cc(=O)c3cc(NC(=O)C4CCCCC4)ccc3o2)c1	.	.
COc1ccc(C)cc1NC(=O)C1c2ccccc2C(=O)N2CCc3ccccc3C12 (stereo not given)	.	.
CC(=O)NC1=NC(=O)/C(=C/c2c(C)n(Cc3ccc(F)cc3)c3ccccc23)S1	.	100
C=CCNC(=O)CN(c1ccc(OC)cc1)S(=O)(=O)c1ccc(OC)c(OC)c1	.	.
O=C(Oc1ccc2c(c1)OC(=CC1=Cc3ccccc3OC1)C2=O)c1cccs1	.	79
O=C(CN(c1cccc(C(F)(F)F)c1)S(=O)(=O)c1ccccc1)Nc1ccc(Cl)cc1	.	88.0
COc1ccc(N2C(=O)CC(Sc3nc4ccccc4s3)C2=O)cc1 (stereo not given)	.	.
O=C(c1cccc(F)c1)N1CCCC2(C1)Nc1ccccc1NC2=NC1CCCC1 (stereo not given)	.	.
COc1cc(C(CCN2CCCCC2)c2c(OC)cc(OC)c3c2OC(=O)CC3c2ccc(N(C)C)cc2)cc(OC)c1OC (stereo not given)	.	78.3
Cc1cccc(C2SC(=O)NC3=C2C(=O)c2ccccc23)c1 (stereo not given)	.	.
O=C(NCc1ccccc1Cl)C1CCc2sc(C(=O)N3CCCC3)cc2C1 (stereo not given)	.	.
COc1ccc([C@H]2C[C@@H](O)[C@H](n3cc(COC(=O)c4ccccc4)nn3)CN2Cc2cccs2)cc1	.	.
Cc1ccc2ccc(C(Nc3ccccn3)c3ccsc3)c(O)c2n1 (stereo not given)	.	76
COc1ccc(Cl)cc1NC(=O)N1CC(C(=O)NC2CC2)C2(CCOCC2)C1 (stereo not given)	.	.
CCCOc1ccc(-c2[nH]ncc2Oc2ccccc2)c(O)c1	.	80
Cc1c(Cc2ccccc2)sc(NC(=O)Nc2ccccc2)c1C(N)=O	.	.
O=C(Nc1cccc(F)c1)N1CCc2c(nc3cc(-c4ccccc4Cl)[nH]n3c2=O)C1	.	73
CC(C)(Oc1ccc(Cl)cc1)C(=O)Nc1nnc(C2CC(=O)N(c3ccccc3)C2)o1 (stereo not given)	.	98.1
O=C(c1ccc(OCC2CCCN2C(=O)c2ccc(Cl)cc2)cc1)N1CCCC1 (stereo not given)	.	.
Cc1cc(C(=O)N(Cc2ccccn2)c2nc3ccc(F)cc3s2)c(C)o1	.	.
CC1=C(C(=O)Nc2nc3ccccc3s2)C(c2ccccc2)C2=C(CC(C)(C)CC2=O)N1 (stereo not given)	.	.
COc1ccc(C(=O)O/N=C2\C=C(C(C)C)C(=O)C=C2C)cc1Br	.	+
COc1cc(/C=C/C(=O)Nc2c3c(nn2-c2ccc(Cl)cc2)CSC3)cc(OC)c1OC	.	.
COc1ccc(C2CC(c3cccc(Br)c3)Nc3ncnn32)cc1OC (stereo not given)	.	.
O=C(c1ccc(Cl)cc1)N1CCCC2(CC(c3ccccc3)=CO2)C1 (stereo not given)	.	90.9
SMILES	Pf apPOL inh	mHTT-CaM PPI inh
Clc1ccccc1CN1CCc2nc(Nc3ccc4c(c3)OCCO4)ncc2C1	.	78
O=c1/c(=C/c2ccncc2)sc2n1CN(c1cccc(F)c1)CN=2	.	.
CC1(C)OC2OC(C(=O)Oc3ccc(Br)cc3)C3OC(C)(C)OC3C2O1 (stereo not given)	.	.
Cc1cccc(NC(=O)CSc2nc(C)cc(C(F)(F)F)c2C#N)n1	.	.
Cc1ccc(C(=O)N2CCC(n3c(-c4ccoc4)nc4cccnc43)C2)cc1C (stereo not given)	.	.
Cc1cccc(N2CCN(C(=O)c3ccc(-c4cccs4)nc3)CC2)c1	.	.
Cc1ccccc1C(=O)N1CCCC(c2ccnc(Nc3cccc(F)c3)n2)C1 (stereo not given)	.	99
O=C(Cc1nc(-c2ccccc2)n[nH]1)Nc1ccc(Cl)cc1	.	.
CC(C)NC(=O)C1=CCN(C(=O)c2ccc(F)cc2)CC1	.	.
Cc1ccc(CNC(=O)c2oc3ccc(S(=O)(=O)N4CC(C)CC(C)C4)cc3c2C)cc1 (stereo not given)	.	.
CCC(C)(C(=O)NC1CCCCC1)N(CC1CCCO1)C(=O)c1cnccn1 (stereo not given)	.	.
COc1ccc(C(=O)NCc2nc3ccccc3n2Cc2ccccc2F)cc1OC	.	58
C[C@H]1[C@@H](NC(=O)c2ccc(Cl)c(C(F)(F)F)c2)CC[C@@]23CCCN2C(=O)CCC[C@@H]13	.	.
CC(C)CCOc1ccc(C(=O)NC(CC(=O)O)c2ccccc2)cc1 (stereo not given)	.	.
O=C(c1ccccc1Cl)N1CCc2c(nc3cc(-c4ccccc4)[nH]n3c2=O)C1	.	.
O=C1C=CC(=O)C(C2=C3C(=O)N(Cc4ccccc4)CC(=O)N3CCC2)=C1	.	82.0

High-throughput results: PubChem BioAssay, University of Kansas High Throughput Screening Laboratory
